AmpC inh detg = AmpC beta-lactamase inhibition with detergent present | P00811 | AmpC hydrolysis of nitrocefin, absorbance 480 nm, 0.01% Triton | Potency, µM (highest dose often 114 µM), for the others: at the highest dose activity change, negative = inhibition, most hits filed as inhibitors | 0.041% of 370,000 active | AID 485294;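 note: potency is the fitted concentration of half-maximal effect; 0% = no-compound wells and -100% = no-enzyme wells; nearly all actives have a fitted effect of over 25% in size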
Target sequence (P00811 whole entry, looked up): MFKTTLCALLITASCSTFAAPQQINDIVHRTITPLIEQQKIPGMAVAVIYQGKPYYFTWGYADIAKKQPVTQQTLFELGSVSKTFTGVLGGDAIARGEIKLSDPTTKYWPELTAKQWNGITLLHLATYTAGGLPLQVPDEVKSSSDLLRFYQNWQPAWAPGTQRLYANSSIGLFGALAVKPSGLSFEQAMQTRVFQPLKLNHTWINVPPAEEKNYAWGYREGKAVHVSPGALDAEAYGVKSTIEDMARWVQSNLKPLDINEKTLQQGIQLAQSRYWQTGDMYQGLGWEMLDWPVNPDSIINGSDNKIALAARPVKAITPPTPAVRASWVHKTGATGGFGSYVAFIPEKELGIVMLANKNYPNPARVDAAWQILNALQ
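20 mM phosphate pH 7.0 + 0.01% (detergent screen) or 0.0001% Triton X-100; 5.3 nM AmpC reagent; cpd preinc 15 min RT; nitrocefin (800 uM stock) to start; A480 q20 s × 4 min; Activity was normalised to no-enzyme and no-compound control wells.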
AmpC inh no detg = AmpC beta-lactamase inhibition without detergent. Potency, µM (series often up to 57.1 µM), for inactives: top-dose activity change, negative = inhibition, usual class: inhibitors. AmpC nitrocefin hydrolysis, absorbance 480 nm, 0.0001% Triton. 0.52% of 330,000 active;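 note: potency is the fitted concentration of half-maximal effect; plate controls were no compound for no effect and no enzyme for full effect; nearly all actives have a fitted effect of over 20% in size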
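AmpC (5.3 nM in the dispensed reagent) in 20 mM phosphate pH 7.0 with 0.01% (detergent screen) or 0.0001% Triton X-100 was preincubated with compounds for 15 min at room temperature. Nitrocefin was then added from an 800 uM solution, and hydrolysis was followed at 480 nm.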
Cycloheximide cs = counter-screen for Shiga toxin inhibitors: cycloheximide protein synthesis inhibition | cell reporter, cycloheximide protein synthesis inhibition counterscreen | max response, % | 12% of 300,000 active; in the data active = max response mostly above about 13%, no sharp cut-off; inactive = mostly below about 14%; note: read at 38.3 µM for the half of the compounds with a filed dose; 0% is about no effect
Shiga inhibitor = Shiga toxin inhibition. inhibition, % at 38.7 µM. 9.2% of 290,000 active. AID 2315. Vero cells, Shiga toxin protein synthesis inhibition reporter; in the data active = inhibition mostly above about 28%, no sharp cut-off; inactive = mostly below about 43%; note: 0% is about no effect
NS1 function inh = influenza NS1 inhibition; 0.4% of 270,000 active; Potency, µM (top dose mostly 46.1 µM), for inactives: top-dose activity, positive = more growth; AID 2326; calls by dose curve; note: potency is the fitted concentration of half-maximal effect; actives are rising curves; nearly all actives have a fitted effect of over 50% in size
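Compounds were scored for reversing the slow growth caused by influenza A NS1 in S. cerevisiae, measured by optical density at 600 nm. Assay medium contained 2% galactose at pH 6.0; NS1-free yeast of the same strain were the positive control.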
Numbers without * were called inactive. This is one part of a sample in which hits are shown more often than they occur. Unless noted, calls come from the whole dose curve; as a rule, active = well fitted curve in the direction sought with a large enough effect; inconclusive = small, poorly fitted or top-dose-only effect, or another doubt; inactive = no such curve, though single readings can be large; an effect the other way counts as inactive or inconclusive.

Screening CCCOC(=O)c1ccc(Nc2nc3ccccc3nc2-n2nc(C)cc2C)cc1 returned AmpC inh detg 11%.
COc1ccc(C2=NN(CN3C(=O)C(=O)c4ccccc43)C(c3ccc(C)cc3)C2)cc1 (configuration not stated) was read as AmpC inh detg inconclusive, AmpC inh no detg -31%, Cycloheximide cs 25*, Shiga inhibitor 78* and NS1 function inh 5%.
Screening O=C1OCC(CO)(CO)N=C1NNc1ccccc1[N+](=O)[O-] returned AmpC inh detg 1%, AmpC inh no detg -22%, Cycloheximide cs 43*, Shiga inhibitor 58* and NS1 function inh -34%.
`Nc1nc(Nc2ccccc2)sc1C(=O)c1ccccc1` gave AmpC inh detg 2%, AmpC inh no detg -40%, Cycloheximide cs 36*, Shiga inhibitor 90* and NS1 function inh -32%.
For O=C(Nc1ccccc1C(=O)NC1CC1)c1ccc([N+](=O)[O-])o1 the results were AmpC inh detg -5% and AmpC inh no detg -28%.
Screening CC(C)C(=O)Nc1ccc(NC(=O)c2cccs2)cn1 returned AmpC inh detg 2%, AmpC inh no detg -16%, Cycloheximide cs 50*, Shiga inhibitor 114* and NS1 function inh -5%.
Screening CCOC(=O)c1cnc(-n2nc(C)cc2C)nc1N(C)C returned AmpC inh detg -7%, AmpC inh no detg 1%, Cycloheximide cs 18*, Shiga inhibitor 48* and NS1 function inh -67%.
Screening Cc1cc(NC(=O)C(C)SCC(=O)Nc2cc(C(F)(F)F)ccc2N2CCCCC2)no1 (configuration not stated) returned AmpC inh detg 4% and AmpC inh no detg 32µM*.
CC(C)CC(NC(=O)/C(=C/c1ccco1)NC(=O)c1ccc(Br)o1)C(=O)O (configuration not stated) was read as AmpC inh detg -6%, AmpC inh no detg -27%, Cycloheximide cs -3, Shiga inhibitor -3 and NS1 function inh 4%.
Screening O=C(COc1ccc(Br)cc1CO)Nc1ccc(S(=O)(=O)N2CCCCC2)cc1 returned AmpC inh detg -15% and AmpC inh no detg -27%.
Oc1ccc(Oc2ccc(Oc3ccc(O)cc3)cc2)cc1 was read as AmpC inh detg inconclusive, AmpC inh no detg -60%, Cycloheximide cs 17* and NS1 function inh -76%.
Screening COc1ccc(C#Cc2ccc3c(c2)c(=O)c2ccccc2n3C)cc1 returned AmpC inh detg inconclusive, AmpC inh no detg -36%, Cycloheximide cs 1, Shiga inhibitor 4 and NS1 function inh 12%.
`COC(=O)c1ccc(C(=O)OC)c(NC(=O)N2CC3CCCN3c3ccccc32)c1` (configuration not stated) gave AmpC inh detg 3%.
`Cc1ccc2nc(CN3CCN(S(=O)(=O)c4ccc(F)cc4)CC3)oc2c1` gave AmpC inh detg 13%.
Screening Cc1cccc(NC(=S)NC(=O)c2oc3ccccc3c2C)n1 returned AmpC inh detg 8%, AmpC inh no detg -14%, Cycloheximide cs 38*, Shiga inhibitor 56* and NS1 function inh 1%.
`CN(C)c1ccc(/C=N/N=C2/NC(=O)/C(=C/c3ccc([N+](=O)[O-])cc3)S2)cc1` gave AmpC inh detg -8%, AmpC inh no detg -20%, Cycloheximide cs 28*, Shiga inhibitor 54* and NS1 function inh -14%.
For O=C(COc1ccccc1Cl)N1CCN(c2ccc([N+](=O)[O-])c(N3CCOCC3)c2)CC1 the results were AmpC inh detg -4%, AmpC inh no detg -3%, Cycloheximide cs 7, Shiga inhibitor -11 and NS1 function inh 5%.
CN1/C(=C\C=Nc2ccc3ccccc3c2)C(C)(C)c2ccccc21 was read as AmpC inh detg 2%, AmpC inh no detg -7%, Cycloheximide cs 47*, Shiga inhibitor 53 and NS1 function inh -18%.
Screening CC1CCCCN1Cc1c(O)ccc2c(=O)c(-c3nc4ccccc4s3)coc12 (configuration not stated) returned AmpC inh detg -7%, AmpC inh no detg 66%, Cycloheximide cs 28*, Shiga inhibitor 61* and NS1 function inh 3%.
`CCc1ccc(NC(=O)[C@H](NC(=O)[C@@H]2Cc3ccccc3CN2)c2ccccc2)cc1` gave AmpC inh detg 1%, AmpC inh no detg 9%, Cycloheximide cs 28*, Shiga inhibitor 19 and NS1 function inh 9%.
Screening CCN1c2ccccc2-c2nc(SCC(=O)NCc3ccccc3)ncc2S1(=O)=O returned AmpC inh detg 6%.
Screening COc1ccc(CNC(=O)CN=C2NC(=O)C(c3ccccc3)(c3ccccc3)N2)cc1 returned AmpC inh detg inconclusive, AmpC inh no detg -25%, Cycloheximide cs 11, Shiga inhibitor 31* and NS1 function inh -3%.
COc1ccc(OC)c(N(CC(=O)NCCSCc2ccc(C)cc2)S(C)(=O)=O)c1 was read as AmpC inh detg -13%, AmpC inh no detg 112%, Cycloheximide cs -2 and NS1 function inh 4%.
`COc1cc(CO)ccc1OCC(=O)N1CCc2ccccc21` gave AmpC inh detg 6%, AmpC inh no detg -6%, Cycloheximide cs 19*, Shiga inhibitor 24* and NS1 function inh -1%.
For COC(OC)c1ccnc(-c2ccc(OC(=O)c3cccs3)cc2)n1 the results were AmpC inh detg -8%, AmpC inh no detg -2%, Cycloheximide cs 26* and Shiga inhibitor 61*.
For O=C(Nc1nc(-c2cccs2)c(-c2ccccc2)s1)c1ccco1 the results were AmpC inh detg 3%, AmpC inh no detg -31%, Cycloheximide cs 18*, Shiga inhibitor 31 and NS1 function inh inconclusive.
For CCOc1ccc(OCc2ccc(C(=O)NCc3cccnc3)o2)cc1 the results were AmpC inh detg -3%, AmpC inh no detg 16%, Cycloheximide cs 14, Shiga inhibitor -4 and NS1 function inh 10%.
`Cc1ccc(-n2ncc(C(=O)NCc3ccccc3)c2C2CCN(C(=O)OC(C)(C)C)CC2)cc1` gave AmpC inh detg -2%.
`CC(=O)Oc1ccc(/C=C2\N=C(C3CCCCC3)OC2=O)cc1` gave AmpC inh detg -4%, AmpC inh no detg -27%, Cycloheximide cs 4 and Shiga inhibitor -3.
`CCOc1cc(/C=N/NS(=O)(=O)c2ccccc2)ccc1OS(=O)(=O)c1ccc(C)cc1` gave AmpC inh detg -7%, AmpC inh no detg -51%, Cycloheximide cs -2, Shiga inhibitor -5 and NS1 function inh 21%.
Cc1nn(C2CCS(=O)(=O)C2)c(C)c1C=O (configuration not stated) was read as AmpC inh detg 2%, AmpC inh no detg -10%, Cycloheximide cs -3 and Shiga inhibitor -14.
`CCOc1ccc(C(=O)N2CCCC(c3nc(-c4ccc(C)o4)no3)C2)cc1` (configuration not stated) gave AmpC inh detg -6%, AmpC inh no detg 41%, Cycloheximide cs 4, Shiga inhibitor 67 and NS1 function inh -6%.
`O=C(Nc1nc2ccccc2n1CCOc1ccccc1)c1ccco1` gave AmpC inh detg -13%, AmpC inh no detg -13%, Cycloheximide cs 48*, Shiga inhibitor 80 and NS1 function inh -26%.
